Experimental data published in PubChem BioAssay (NCI).
Compounds without any hit were thinned out: in the full panel of roughly 79,000, 15% have a hit. Calls of active or inactive are those of the source. Cut-off read from the data, not from the text of the source: active = growth inhibition above about 70%; inactive = the rest.

Assays:
[1] = NCI Yeast Anticancer Drug Screen. Data for the rad52 strain (AID 147);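 note: 0% = growth of vehicle-treated control cultures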; conditions: S. cerevisiae rad52 mutant growth inhibition, active compounds read high
Summary of the method: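 Measured: yeast growth inhibition. System: strain with a defined DNA damage repair alteration. Reference: vehicle-treated control cultures.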

[2] = NCI Yeast Anticancer Drug Screen. Data for the wt1 strain (AID 149);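 note: 0% = growth of vehicle-treated wt1 cultures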; conditions: S. cerevisiae wt1 strain (SPY 50644) growth inhibition, active compounds read high
Summary of the method: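 wt1 strain grown with compound or vehicle; inhibition taken from the growth difference.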

[3] = NCI Yeast Anticancer Drug Screen. Data for the rad50EPP+ strain (AID 151);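 note: 0% = growth of vehicle-treated control cultures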; conditions: S. cerevisiae rad50 mutant strain, active compounds read high
Summary of the method: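 One strain with a rad50 alteration (rad50EPP+) was compound-treated, its growth then compared to that of vehicle controls.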

[4] = NCI Yeast Anticancer Drug Screen. Data for the mgt1 strain (AID 153); conditions: S. cerevisiae mgt1 mutant growth inhibition, active compounds read high
Summary of the method: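 After exposure of the mgt1 yeast mutant to compound, growth was measured and reported as inhibition compared with vehicle controls.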

[5] = NCI Yeast Anticancer Drug Screen. Data for the rad50 strain (AID 155);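 note: 0% = growth of vehicle-only cultures of the same strain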; conditions: S. cerevisiae rad50 strain growth inhibition, active compounds read high
Summary of the method: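 DNA repair mutant yeast, compound exposure, growth read-out; inhibition is taken relative to vehicle.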

[6] = NCI Yeast Anticancer Drug Screen. Data for the mec2-1 strain (AID 157); conditions: S. cerevisiae mec2-1 strain, active compounds read high
Summary of the method: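 Test agents were screened against the mec2-1 yeast strain, with defined DNA repair or cell cycle alteration. Growth was scored as inhibition against vehicle-only controls.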

[7] = NCI Yeast Anticancer Drug Screen. Data for the rad14 strain (AID 159);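 note: 0% = growth of vehicle-treated control cultures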; conditions: S. cerevisiae rad14 strain growth inhibition, active compounds read high
Summary of the method: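 DNA repair-defective yeast, compound-exposed; % growth inhibition derived by comparison with vehicle-treated controls.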

[8] = NCI Yeast Anticancer Drug Screen. Data for the sgs1 mgt1 strain (AID 161);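 note: 0% = growth of cultures given vehicle only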; conditions: S. cerevisiae sgs1 mgt1 strain, active compounds read high
Summary of the method: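 Mutant yeast exposed to compound; growth scored against vehicle-only wells.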

[9] = NCI Yeast Anticancer Drug Screen. Data for the CLN2oe strain (AID 163);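 note: 0% = growth of vehicle-only control cultures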; conditions: S. cerevisiae CLN2oe strain, active compounds read high
Summary of the method: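 Here, growth inhibition in a cell-cycle-altered yeast strain after compound exposure was quantified against vehicle control growth.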

[10] = NCI Yeast Anticancer Drug Screen. Data for the bub3 strain (AID 167); conditions: S. cerevisiae bub3 mutant strain, active compounds read high
Summary of the method: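 In this screen, a yeast mutant lacking normal mitotic checkpoint function is challenged with compound. Relative growth versus vehicle gives the inhibition value.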

[11] = NCI Yeast Anticancer Drug Screen. Data for the wt2 strain (AID 169);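 note: 0% = growth of vehicle-treated yeast cultures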; conditions: S. cerevisiae wt2 strain growth inhibition, active compounds read high
Summary of the method: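 Genetically defined yeast strains from a DNA-repair/cell-cycle panel were used. Compound-exposed yeast growth was measured, and the inhibition was calculated relative to vehicle treatment.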

[12] = NCI Yeast Anticancer Drug Screen. Data for the mlh1 strain (AID 171);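 note: 0% = growth of vehicle-treated control cultures of the same strain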; conditions: S. cerevisiae mlh1 strain growth inhibition, active compounds read high
Summary of the method: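 Here the genetically defined yeast mutant is grown with each compound, and the extent to which its growth falls below that of vehicle-exposed cells is reported.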

[13] = NCI Yeast Anticancer Drug Screen. Data for the sgs1 strain (AID 173);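 note: 0% = growth of vehicle-only control cultures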; conditions: S. cerevisiae sgs1 mutant, active compounds read high
Summary of the method: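 Relative growth inhibition, referenced to vehicle, was determined in a yeast strain with a defined alteration affecting DNA damage repair or cell cycle control after compound exposure.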

[14] = NCI Yeast Anticancer Drug Screen. Data for the mlh1 rad18 strain (AID 175); conditions: S. cerevisiae mlh1 rad18 strain growth inhibition, active compounds read high
Summary of the method: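 In this whole-cell yeast screen, a strain with altered DNA damage repair is challenged with compound, and its growth is measured against matched vehicle-treated controls.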

[15] = NCI Yeast Anticancer Drug Screen. Data for the rad18 strain (AID 177); conditions: S. cerevisiae rad18 mutant growth inhibition, active compounds read high
Summary of the method: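 Screen uses a yeast strain with a defined lesion in DNA damage repair; compound effect is read as loss of growth compared to untreated vehicle cultures.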

[16] = NCI Yeast Anticancer Drug Screen. Data for the cln2 rad14 strain (AID 165);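 note: 0% = growth equal to vehicle treated cultures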; conditions: S. cerevisiae cln2 rad14 strain, active compounds read high
Summary of the method: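 Growth of compound-exposed yeast (cln2 rad14 genotype) measured and expressed as inhibition relative to vehicle.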

[17] = at 5.0 µM (retest, dose inferred, filed as 0.5)
[18] = at 50.0 µM (retest, dose inferred, filed as 5.0)

Measured: growth inhibition

O=C(O)c1ccccc1NC(=S)c1ccccc1
active: [3]; at 100.0 µM 83% | [4]; at 100.0 µM 81% | [5]; [18] 97% | [5]; at 100.0 µM 83% | [6]; [18] 96% | [10]; [18] 79% | [10]; at 100.0 µM 70% | [14]; [18] 99%
inactive: [1]; at 1.2 µM -5% | [1]; at 3.7 µM -1% | [1]; at 11.0 µM -4% | [1]; at 33.0 µM 7% | [1]; at 100.0 µM 67% | [2]; at 1.2 µM 4% | [2]; at 3.7 µM 1% | [2]; at 11.0 µM -4% | [2]; at 33.0 µM -5% | [2]; at 100.0 µM 26% | [3]; at 1.2 µM 13% | [3]; at 3.7 µM 14% | [3]; at 11.0 µM 34% | [3]; at 33.0 µM 53% | [4]; at 1.2 µM 5% | [4]; at 3.7 µM 0% | [4]; at 11.0 µM -3% | [4]; at 33.0 µM 18% | [5]; at 1.2 µM -3% | [5]; at 3.7 µM -26% | [5]; [17] 53% | [5]; at 11.0 µM -20% | [5]; at 33.0 µM -11% | [5]; at 50.0 µM 4.25% | [6]; at 1.2 µM -31% | [6]; at 3.7 µM -10% | [6]; [17] 63% | [6]; at 11.0 µM -26% | [6]; at 33.0 µM -23% | [6]; at 50.0 µM 11.6% | [6]; at 100.0 µM 10% | [7]; at 1.2 µM 2% | [7]; at 3.7 µM 4% | [7]; at 11.0 µM -4% | [7]; at 33.0 µM 17% | [7]; at 100.0 µM 68% | [8]; [17] -20% | [8]; [18] 65% | [8]; at 50.0 µM -0.55% | [9]; at 1.2 µM 0% | [9]; at 3.7 µM 11% | [9]; at 11.0 µM 6% | [9]; at 33.0 µM 10% | [9]; at 100.0 µM 33% | [10]; at 1.2 µM -16% | [10]; at 3.7 µM -12% | [10]; [17] 16% | [10]; at 11.0 µM 0% | [10]; at 33.0 µM 5% | [10]; at 50.0 µM 17.4% | [11]; at 1.2 µM -1% | [11]; at 3.7 µM 5% | [11]; at 11.0 µM 1% | [11]; at 33.0 µM 1% | [11]; at 100.0 µM 42% | [12]; at 1.2 µM 3% | [12]; at 3.7 µM 5% | [12]; at 11.0 µM 3% | [12]; at 33.0 µM 5% | [12]; at 100.0 µM 62% | [13]; at 1.2 µM -18% | [13]; at 3.7 µM -6% | [13]; at 11.0 µM -12% | [13]; at 33.0 µM -4% | [13]; at 100.0 µM 53% | [14]; [17] 43% | [14]; at 50.0 µM 1.6% | [15]; at 1.2 µM -16% | [15]; at 3.7 µM -4% | [15]; at 11.0 µM -8% | [15]; at 33.0 µM 16% | [15]; at 100.0 µM 69%

COc1cc2c(c(OC)c1OC)-c1c(cc3c(c1OC)OCO3)CC(C)C(C)(O)C2OC(=O)c1ccccc1 (stereo not drawn)
inactive: [1]; at 1.2 µM -26% | [1]; at 3.7 µM -15% | [1]; at 11.0 µM -25% | [1]; at 33.0 µM -22% | [1]; at 100.0 µM 47% | [2]; at 1.2 µM -16% | [2]; at 3.7 µM -26% | [2]; at 11.0 µM -10% | [2]; at 33.0 µM 7% | [2]; at 100.0 µM 3% | [3]; at 1.2 µM -2% | [3]; at 3.7 µM -19% | [3]; at 11.0 µM -26% | [3]; at 33.0 µM -21% | [3]; at 100.0 µM 5% | [4]; at 1.2 µM -5% | [4]; at 3.7 µM -9% | [4]; at 11.0 µM -14% | [4]; at 33.0 µM -17% | [5]; at 1.2 µM -53% | [5]; at 3.7 µM -18% | [5]; [17] -3% | [5]; at 11.0 µM -25% | [5]; at 33.0 µM -17% | [5]; [18] 40% | [5]; at 100.0 µM 50% | [6]; at 1.2 µM -2% | [6]; at 3.7 µM 12% | [6]; [17] -8% | [6]; at 11.0 µM 16% | [6]; at 33.0 µM 12% | [6]; [18] 13% | [6]; at 50.0 µM 55.5% | [6]; at 100.0 µM 34% | [7]; at 1.2 µM 9% | [7]; at 3.7 µM 1% | [7]; at 11.0 µM -5% | [7]; at 33.0 µM -4% | [7]; at 100.0 µM 33% | [8]; [17] 19% | [8]; [18] 68% | [16]; [17] 10% | [16]; [18] 68% | [16]; at 50.0 µM 50.2% | [10]; at 1.2 µM -8% | [10]; at 3.7 µM 11% | [10]; [17] -2% | [10]; at 11.0 µM 10% | [10]; at 33.0 µM 22% | [10]; [18] 49% | [10]; at 100.0 µM 36% | [11]; at 1.2 µM -26% | [11]; at 3.7 µM -28% | [11]; at 11.0 µM -29% | [11]; at 33.0 µM 33% | [12]; at 1.2 µM -13% | [12]; at 3.7 µM -6% | [12]; at 11.0 µM -13% | [12]; at 33.0 µM -9% | [12]; at 100.0 µM 56% | [13]; at 1.2 µM -1% | [13]; at 3.7 µM -9% | [13]; at 11.0 µM 9% | [13]; at 33.0 µM -6% | [13]; at 100.0 µM 69% | [14]; [17] 3% | [14]; [18] 47% | [15]; at 1.2 µM -45% | [15]; at 3.7 µM -37% | [15]; at 11.0 µM -26% | [15]; at 33.0 µM -10% | [15]; at 100.0 µM 46%
active: [4]; at 100.0 µM 70% | [5]; at 50.0 µM 71.2% | [8]; at 50.0 µM 85.4% | [10]; at 50.0 µM 72.2% | [11]; at 100.0 µM 93% | [14]; at 50.0 µM 87.8%
